Results: the supplement of paper PMC10849652
The full data set covers some 7,900 targets. This sample favours those with a hit. About 0.6% of all pairs of compound and target were hits. A number with no mark means an inactive call.

Columns and labels:
Experiment in all cases: log2 fold change, soluble protein after heating vs DMSO (PISA); higher = thermal stabilisation; K562 cells, 10 uM, 30 min; active = over 0.2 and 3.5 SD of the protein, either way, in both replicates (recomputed)
[1] = compound: CC[C@@H]1C(=O)N(C)c2cnc(Nc3ccc(C(=O)NC4CCN(C)CC4)cc3OC)nc2N1C1CCCC1
In short: (§1)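 K562 cells at 2×10^6 cells/mL were treated with 10 μM compound for 30 min. Aliquots were heated for 3 min across 48°C-58°C, pooled, and extracted in PBS with 0.5% NP-40 at 4°C; soluble protein was the supernatant after 21,000xg for 90 min. Soluble protein was quantified by TMTpro 16plex LC-MS/MS with channel sums equalised, and reported as log2 fold change in thermal stability against DMSO controls, with values from duplicates.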

volasertib = compound: CC[C@@H]1C(=O)N(C)c2cnc(Nc3ccc(C(=O)N[C@H]4CC[C@H](N5CCN(CC6CC6)CC5)CC4)cc3OC)nc2N1C(C)C [volasertib]
In short: as §1

[2] = compound: CC[C@H](C)N1C=C(C2=C(C=C(C=C21)C3=CN=C(C=C3)N4CCNCC4)C(=O)NCC5=C(C=C(NC5=O)C)C)C
In short: as §1

epoxomicin = compound: CC[C@H](C)[C@@H](C(=O)N[C@@H]([C@@H](C)O)C(=O)N[C@@H](CC(C)C)C(=O)[C@]1(CO1)C)NC(=O)[C@H]([C@@H](C)CC)N(C)C(=O)C [epoxomicin]
In short: as §1

[3] = compound: CCn1c(C(=O)N(C2CC2)C2CC2)cc2c3c(ncn3C)c(Nc3cc(C)n(C)n3)nc21
In short: as §1

[4] = compound: CCn1cc(-c2ccnc3[nH]c(-c4cccc(CN(C)C)c4)cc23)c(-c2ccc(NC(=O)N(C)C)cc2)n1
In short: as §1

[5] = compound: CN(C)CC(=O)Nc1ccc2[nH]c(=O)c3ccccc3c2c1
In short: as §1

rosiglitazone = compound: CN(CCOC1=CC=C(C=C1)C[C@H]2C(=O)NC(=O)S2)C3=CC=CC=N3 (racemic) [rosiglitazone]
In short: as §1

[6] = compound: CN1C2=C(C3=C1C(=O)N(N=C3)CC4=CC(=CC=C4)N)SC(=C2)S(=O)C
In short: as §1

[7] = compound: CN1CCC(CNc2ccc3ncc(-c4cccc(OC(F)(F)F)c4)n3n2)CC1
In short: as §1

saracatinib = compound: CN1CCN(CCOc2cc(OC3CCOCC3)c3c(Nc4c(Cl)ccc5c4OCO5)ncnc3c2)CC1 [saracatinib]
In short: as §1

sotrastaurin = compound: CN1CCN(c2nc(C3=C(c4c[nH]c5ccccc45)C(=O)NC3=O)c3ccccc3n2)CC1 [sotrastaurin]
In short: as §1

alvocidib = compound: CN1CC[C@H](c2c(O)cc(O)c3c(=O)cc(-c4ccccc4Cl)oc23)[C@H](O)C1 [alvocidib]
In short: as §1

Tubastatin A = compound: CN1CCc2c(c3ccccc3n2Cc2ccc(C(=O)NO)cc2)C1 [Tubastatin A]
In short: as §1

[8] = compound: CNC(=O)C1=CC=CC=C1NC2=NC(=NC=C2Cl)NC3=C(C=C(C=C3)N4CCOCC4)OC
In short: as §1

defactinib = compound: CNC(=O)c1ccc(Nc2ncc(C(F)(F)F)c(NCc3nccnc3N(C)S(C)(=O)=O)n2)cc1 [defactinib]
In short: as §1

rucaparib = compound: CNCc1ccc(-c2[nH]c3cc(F)cc4c3c2CCNC4=O)cc1 [rucaparib]
In short: as §1

[9] = compound: CNc1nc(-c2ccc3c(N)n[nH]c3c2)cc(N2C[C@@H](C(=O)NC3CCCCC3)CC[C@H]2C)n1
In short: as §1

encorafenib = compound: COC(=O)N[C@@H](C)CNc1nccc(-c2cn(C(C)C)nc2-c2cc(Cl)cc(NS(C)(=O)=O)c2F)n1 [encorafenib]
In short: as §1

[10] = compound: COC(=O)[C@H](CCSC)NC(=O)C1=C(C=C(C=C1)NC[C@H](CS)N)C2=CC=CC=C2
In short: as §1

UniProt P49321, sequence (P49321 whole entry, looked up): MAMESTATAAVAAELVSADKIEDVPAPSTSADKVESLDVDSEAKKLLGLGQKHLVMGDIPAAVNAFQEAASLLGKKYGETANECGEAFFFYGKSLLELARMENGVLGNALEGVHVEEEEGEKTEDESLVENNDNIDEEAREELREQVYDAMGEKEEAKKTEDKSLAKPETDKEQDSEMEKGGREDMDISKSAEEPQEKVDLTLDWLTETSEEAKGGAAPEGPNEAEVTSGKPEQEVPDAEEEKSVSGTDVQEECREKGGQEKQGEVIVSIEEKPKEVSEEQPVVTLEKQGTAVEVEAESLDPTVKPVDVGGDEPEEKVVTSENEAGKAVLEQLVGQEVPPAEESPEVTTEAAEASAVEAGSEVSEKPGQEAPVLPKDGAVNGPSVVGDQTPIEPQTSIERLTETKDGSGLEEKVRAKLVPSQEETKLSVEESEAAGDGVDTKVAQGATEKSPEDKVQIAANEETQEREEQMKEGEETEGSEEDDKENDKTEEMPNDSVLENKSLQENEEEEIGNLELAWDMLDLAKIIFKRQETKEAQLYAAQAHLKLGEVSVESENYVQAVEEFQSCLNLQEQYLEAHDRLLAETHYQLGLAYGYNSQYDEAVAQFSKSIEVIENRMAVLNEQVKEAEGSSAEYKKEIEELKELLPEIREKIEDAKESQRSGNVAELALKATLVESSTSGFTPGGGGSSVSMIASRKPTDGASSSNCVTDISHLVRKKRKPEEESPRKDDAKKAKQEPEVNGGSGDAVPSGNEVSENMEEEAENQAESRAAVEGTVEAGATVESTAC
UniProt P51948, sequence (P51948 whole entry, looked up): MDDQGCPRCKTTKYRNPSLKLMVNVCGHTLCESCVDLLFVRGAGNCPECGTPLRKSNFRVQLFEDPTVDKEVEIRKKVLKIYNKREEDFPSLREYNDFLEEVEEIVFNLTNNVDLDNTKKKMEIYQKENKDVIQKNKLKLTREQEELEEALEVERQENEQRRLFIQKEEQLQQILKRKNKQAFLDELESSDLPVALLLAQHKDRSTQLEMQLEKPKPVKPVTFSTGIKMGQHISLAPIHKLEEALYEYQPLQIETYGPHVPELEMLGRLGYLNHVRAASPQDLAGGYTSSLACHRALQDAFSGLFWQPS
UniProt Q7Z3U7, sequence (Q7Z3U7 whole entry, looked up): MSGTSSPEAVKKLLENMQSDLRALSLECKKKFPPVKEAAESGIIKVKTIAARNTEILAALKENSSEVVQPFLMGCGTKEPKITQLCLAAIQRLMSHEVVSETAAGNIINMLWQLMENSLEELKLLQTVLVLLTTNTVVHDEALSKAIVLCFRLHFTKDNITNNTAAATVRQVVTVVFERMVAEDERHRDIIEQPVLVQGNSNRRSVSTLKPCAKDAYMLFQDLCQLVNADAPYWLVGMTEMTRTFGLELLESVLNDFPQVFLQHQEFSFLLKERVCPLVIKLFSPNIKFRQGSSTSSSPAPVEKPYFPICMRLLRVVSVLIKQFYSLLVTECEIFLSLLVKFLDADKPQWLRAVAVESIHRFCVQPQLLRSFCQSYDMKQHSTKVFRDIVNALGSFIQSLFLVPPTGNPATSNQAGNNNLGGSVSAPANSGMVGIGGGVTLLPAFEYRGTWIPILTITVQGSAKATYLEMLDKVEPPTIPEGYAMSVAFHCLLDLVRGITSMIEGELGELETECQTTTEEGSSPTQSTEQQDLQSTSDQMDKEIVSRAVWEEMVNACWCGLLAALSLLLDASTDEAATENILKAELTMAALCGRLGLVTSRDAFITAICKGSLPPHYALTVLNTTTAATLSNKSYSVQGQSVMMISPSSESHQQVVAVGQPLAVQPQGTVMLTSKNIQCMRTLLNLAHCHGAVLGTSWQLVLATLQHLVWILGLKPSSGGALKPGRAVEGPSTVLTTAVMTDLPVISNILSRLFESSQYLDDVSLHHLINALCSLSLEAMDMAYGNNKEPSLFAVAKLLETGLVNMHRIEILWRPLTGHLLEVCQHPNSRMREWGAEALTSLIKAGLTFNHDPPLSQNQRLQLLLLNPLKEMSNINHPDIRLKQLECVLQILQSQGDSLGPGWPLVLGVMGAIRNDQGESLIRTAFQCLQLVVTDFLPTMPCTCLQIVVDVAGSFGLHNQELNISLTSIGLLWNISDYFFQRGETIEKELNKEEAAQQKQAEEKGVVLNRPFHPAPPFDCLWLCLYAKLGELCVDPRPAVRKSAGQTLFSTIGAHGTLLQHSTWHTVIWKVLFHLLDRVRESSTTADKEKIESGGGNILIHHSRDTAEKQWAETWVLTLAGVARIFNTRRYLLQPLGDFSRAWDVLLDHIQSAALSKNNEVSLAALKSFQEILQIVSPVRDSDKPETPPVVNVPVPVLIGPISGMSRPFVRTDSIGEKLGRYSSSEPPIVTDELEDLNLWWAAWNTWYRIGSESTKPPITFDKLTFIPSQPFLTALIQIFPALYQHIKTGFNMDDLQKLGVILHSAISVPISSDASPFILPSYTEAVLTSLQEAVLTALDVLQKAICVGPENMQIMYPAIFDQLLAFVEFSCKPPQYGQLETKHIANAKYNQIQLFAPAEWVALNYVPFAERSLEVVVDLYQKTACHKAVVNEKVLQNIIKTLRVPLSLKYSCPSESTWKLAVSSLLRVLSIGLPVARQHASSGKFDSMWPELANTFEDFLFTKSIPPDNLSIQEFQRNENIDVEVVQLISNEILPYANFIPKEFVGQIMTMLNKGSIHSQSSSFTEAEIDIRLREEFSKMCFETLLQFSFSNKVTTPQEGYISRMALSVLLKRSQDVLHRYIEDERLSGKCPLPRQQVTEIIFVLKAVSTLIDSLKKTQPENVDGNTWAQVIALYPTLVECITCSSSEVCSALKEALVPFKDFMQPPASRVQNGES
UniProt Q9H081, sequence (Q9H081 whole entry, looked up): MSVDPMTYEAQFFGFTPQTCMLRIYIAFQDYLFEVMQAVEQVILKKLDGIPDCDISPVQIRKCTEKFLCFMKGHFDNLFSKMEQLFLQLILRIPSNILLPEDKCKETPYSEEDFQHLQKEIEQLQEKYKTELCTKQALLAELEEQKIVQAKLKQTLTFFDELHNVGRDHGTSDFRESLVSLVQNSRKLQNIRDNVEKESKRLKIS
UniProt P40261, sequence (P40261 whole entry, looked up): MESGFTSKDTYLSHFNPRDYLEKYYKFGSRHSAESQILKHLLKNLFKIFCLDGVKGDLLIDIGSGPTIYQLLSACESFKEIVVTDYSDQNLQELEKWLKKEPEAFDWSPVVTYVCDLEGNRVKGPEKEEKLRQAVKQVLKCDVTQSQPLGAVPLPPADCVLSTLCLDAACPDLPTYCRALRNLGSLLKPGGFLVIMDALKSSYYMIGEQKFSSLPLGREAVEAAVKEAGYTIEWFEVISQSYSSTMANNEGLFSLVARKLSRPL
UniProt Q99747, sequence (Q99747 whole entry, looked up): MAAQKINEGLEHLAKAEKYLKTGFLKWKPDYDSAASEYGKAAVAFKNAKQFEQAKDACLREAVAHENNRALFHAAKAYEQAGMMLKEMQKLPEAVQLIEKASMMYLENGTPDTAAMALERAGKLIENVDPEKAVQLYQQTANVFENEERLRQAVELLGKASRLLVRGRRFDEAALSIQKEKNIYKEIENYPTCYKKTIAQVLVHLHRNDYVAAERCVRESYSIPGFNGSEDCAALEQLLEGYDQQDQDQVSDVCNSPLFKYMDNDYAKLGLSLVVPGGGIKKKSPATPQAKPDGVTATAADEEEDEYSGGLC
UniProt P57740, sequence (P57740 whole entry, looked up): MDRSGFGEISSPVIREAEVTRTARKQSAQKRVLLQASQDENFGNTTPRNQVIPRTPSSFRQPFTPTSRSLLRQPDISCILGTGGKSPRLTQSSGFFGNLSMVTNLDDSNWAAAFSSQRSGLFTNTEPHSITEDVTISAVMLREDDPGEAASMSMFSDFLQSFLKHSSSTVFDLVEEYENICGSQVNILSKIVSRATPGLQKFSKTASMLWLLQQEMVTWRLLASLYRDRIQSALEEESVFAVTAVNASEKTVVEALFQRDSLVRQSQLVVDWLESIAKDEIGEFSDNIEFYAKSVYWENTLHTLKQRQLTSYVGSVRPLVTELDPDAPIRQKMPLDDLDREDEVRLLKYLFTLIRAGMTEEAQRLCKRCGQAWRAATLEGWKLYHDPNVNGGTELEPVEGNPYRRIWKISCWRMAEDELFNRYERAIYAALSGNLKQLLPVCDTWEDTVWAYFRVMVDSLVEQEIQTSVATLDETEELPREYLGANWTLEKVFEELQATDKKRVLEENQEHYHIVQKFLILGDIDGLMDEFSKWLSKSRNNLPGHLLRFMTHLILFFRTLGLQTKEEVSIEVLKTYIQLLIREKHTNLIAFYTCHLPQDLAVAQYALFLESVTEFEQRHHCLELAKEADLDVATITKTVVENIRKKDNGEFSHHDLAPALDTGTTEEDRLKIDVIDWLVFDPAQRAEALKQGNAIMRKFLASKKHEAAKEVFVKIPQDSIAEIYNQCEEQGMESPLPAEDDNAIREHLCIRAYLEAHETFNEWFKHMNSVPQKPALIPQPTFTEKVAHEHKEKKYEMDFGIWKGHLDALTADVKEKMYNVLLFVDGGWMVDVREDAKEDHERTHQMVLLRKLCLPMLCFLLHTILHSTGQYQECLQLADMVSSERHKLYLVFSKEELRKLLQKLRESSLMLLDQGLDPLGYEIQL
UniProt P30419, sequence (P30419 whole entry, looked up): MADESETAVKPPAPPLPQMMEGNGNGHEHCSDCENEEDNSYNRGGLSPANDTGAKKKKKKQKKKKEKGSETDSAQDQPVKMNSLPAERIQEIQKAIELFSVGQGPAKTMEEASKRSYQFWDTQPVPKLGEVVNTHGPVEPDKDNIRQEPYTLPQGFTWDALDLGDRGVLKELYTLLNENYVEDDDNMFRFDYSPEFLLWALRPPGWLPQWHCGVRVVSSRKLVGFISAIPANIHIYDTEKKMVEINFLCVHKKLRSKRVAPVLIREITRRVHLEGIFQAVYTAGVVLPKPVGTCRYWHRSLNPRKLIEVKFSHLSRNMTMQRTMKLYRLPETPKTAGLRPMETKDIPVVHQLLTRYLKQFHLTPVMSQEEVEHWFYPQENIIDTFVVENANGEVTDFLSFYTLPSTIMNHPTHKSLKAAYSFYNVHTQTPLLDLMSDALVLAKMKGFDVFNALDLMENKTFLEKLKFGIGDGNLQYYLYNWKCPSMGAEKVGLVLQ

Target	log2 fold change [1]	log2 fold change (volasertib)	log2 fold change [2]	log2 fold change (epoxomicin)	log2 fold change [3]	log2 fold change [4]	log2 fold change [5]	log2 fold change (rosiglitazone)	log2 fold change [6]	log2 fold change [7]	log2 fold change (saracatinib)	log2 fold change (sotrastaurin)	log2 fold change (alvocidib)	log2 fold change (Tubastatin A)	log2 fold change [8]	log2 fold change (defactinib)	log2 fold change (rucaparib)	log2 fold change [9]	log2 fold change (encorafenib)	log2 fold change [10]
MRPS5 (UniProt P82675)	0.005	-0.066	0.181	0.077	-0.048	-0.05	-0.037	-0.005	0.032	0.102	-0.094	-0.124	-0.042	-0.009	-0.024	0.068	0.129	0.161	0.072	-0.068
NAPG (UniProt Q99747)	-0.118	-0.462 (active)	0.072	0.069	-0.05	-0.076	0.048	0.088	0	-0.028	-0.028	-0.075	-0.137	0.048	0.031	-0.159	0.044	0.053	0.052	-0.028
MIS12 (UniProt Q9H081)	-0.072	-0.36 (active)	0.012	0.026	-0.034	-0.007	0.055	0.04	-0.107	-0.039	0.04	-0.014	-0.145	0.031	0.002	-0.143	0.021	-0.006	0.021	-0.052
NMT1 (UniProt P30419)	0.028	-0.21	0.036	0.014	0.016	-0.028	-0.022	-0.073	0.007	-0.097	-0.046	0.019	0.001	-0.029	-0.003	0.015	-0.009	0.013	-0.002	0.024
NASP (UniProt P49321)	-0.118	-0.277 (active)	0.049	0.046	0.035	-0.03	0.004	0.029	-0.061	-0.051	0	-0.045	-0.08	0.012	0.073	-0.085	-0.11	-0.041	0.001	-0.004
NISCH (UniProt Q9Y2I1)	-0.349	-0.487 (active)	0.025	0.05	-0.252	-0.121	0.02	0.103	0.086	-0.518 (active)	-0.037	-0.066	-0.054	-0.022	-0.141	-0.128	-0.041	-0.072	0.093	-0.12
NFX1 (UniProt Q12986)	0.029	0.15	-0.001	-0.144	0.029	0.232	-0.216	0.138	0.128	0.197	-0.246	-0.09	0.08	-0.001	0.014	0.009	0.269	-0.237	-0.01	0
NDUFB10 (UniProt O96000)	-0.008	0.056	-0.007	0.001	0	0.03	-0.005	0.013	-0.043	-0.237 (active)	-0.027	0.008	-0.013	-0.022	-0.012	-0.016	0.012	-0.004	-0.005	-0.029
MNAT1 (UniProt P51948)	0.029	-0.027	-0.029	-0.057	-0.006	0.015	0.032	-0.027	-0.011	0.015	-0.017	0	-0.002	0.006	0.012	-0.03	-0.046	-0.004	-0.006	-0.009
NFATC2 (UniProt Q13469)	-0.098	-0.281	0.19	-0.001	0.045	-0.197	0.065	0.191	0.039	-0.102	-0.128	-0.166	-0.199	0.118	0.007	-0.14	-0.047	-0.382 (active)	0.101	0.071
NUP107 (UniProt P57740)	0.038	-0.182	0.106	-0.053	-0.069	0.169	-0.048	0.057	0.053	0.628 (active)	-0.017	-0.103	-0.056	0.067	0.023	-0.081	0.041	0.02	0.111	0
NCAPD2 (UniProt Q15021)	-0.131	-0.486 (active)	0.081	0.019	-0.085	0	0.075	0.023	0.044	-0.098	-0.052	-0.145	-0.029	0.012	0.111	-0.052	0.142	0.008	0.11	-0.025
MRPS31 (UniProt Q92665)	0.056	0	0.036	-0.015	-0.036	0.014	-0.054	-0.018	0	0.052	0.031	-0.088	0.04	0.053	0.025	0.027	0.031	0.078	0.041	0.016
NNMT (UniProt P40261)	0.003	-0.197	0.023	0.039	0.017	-0.068	-0.042	0.007	-0.025	-0.152	-0.041	0.01	-0.087	-0.081	0.016	0.004	-0.078	0.021	-0.021	0.038
MON2 isoform 5 (UniProt Q7Z3U7)	-0.125	-0.377 (active)	0.06	0.023	0	-0.028	0.031	0.062	-0.064	-0.158	-0.089	-0.001	-0.056	-0.005	0.02	-0.011	0.01	0.044	0.026	-0.025
NDUFS4 (UniProt O43181)	0.052	0.074	-0.037	-0.025	-0.007	0.071	-0.079	-0.046	0.033	-0.013	0.117	0.1	0.049	-0.082	-0.025	0.035	0.011	-0.074	-0.051	0.079
